# From paper PMC4336329 (PLoS ONE, 2015)
# Hit rate of the full screen: of about 310,000 compounds, about 14,000 (4.5%) showed an effect of 50% or more. Effects have a minus sign here. This excerpt belongs to a sample that is enriched for strong results.
# Biological target: human ether-à-go-go-related gene (hERG) potassium channel (human, UniProt Q12809)
# Assay: primary screen, population patch clamp on CHO cells stably expressing hERG; higher = less effect of the substance
# 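Further: peak tail current of the secondary pulse compared with the same well before compound.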
# Sequence of human ether-à-go-go-related gene (hERG) potassium channel (Q12809 whole entry, looked up): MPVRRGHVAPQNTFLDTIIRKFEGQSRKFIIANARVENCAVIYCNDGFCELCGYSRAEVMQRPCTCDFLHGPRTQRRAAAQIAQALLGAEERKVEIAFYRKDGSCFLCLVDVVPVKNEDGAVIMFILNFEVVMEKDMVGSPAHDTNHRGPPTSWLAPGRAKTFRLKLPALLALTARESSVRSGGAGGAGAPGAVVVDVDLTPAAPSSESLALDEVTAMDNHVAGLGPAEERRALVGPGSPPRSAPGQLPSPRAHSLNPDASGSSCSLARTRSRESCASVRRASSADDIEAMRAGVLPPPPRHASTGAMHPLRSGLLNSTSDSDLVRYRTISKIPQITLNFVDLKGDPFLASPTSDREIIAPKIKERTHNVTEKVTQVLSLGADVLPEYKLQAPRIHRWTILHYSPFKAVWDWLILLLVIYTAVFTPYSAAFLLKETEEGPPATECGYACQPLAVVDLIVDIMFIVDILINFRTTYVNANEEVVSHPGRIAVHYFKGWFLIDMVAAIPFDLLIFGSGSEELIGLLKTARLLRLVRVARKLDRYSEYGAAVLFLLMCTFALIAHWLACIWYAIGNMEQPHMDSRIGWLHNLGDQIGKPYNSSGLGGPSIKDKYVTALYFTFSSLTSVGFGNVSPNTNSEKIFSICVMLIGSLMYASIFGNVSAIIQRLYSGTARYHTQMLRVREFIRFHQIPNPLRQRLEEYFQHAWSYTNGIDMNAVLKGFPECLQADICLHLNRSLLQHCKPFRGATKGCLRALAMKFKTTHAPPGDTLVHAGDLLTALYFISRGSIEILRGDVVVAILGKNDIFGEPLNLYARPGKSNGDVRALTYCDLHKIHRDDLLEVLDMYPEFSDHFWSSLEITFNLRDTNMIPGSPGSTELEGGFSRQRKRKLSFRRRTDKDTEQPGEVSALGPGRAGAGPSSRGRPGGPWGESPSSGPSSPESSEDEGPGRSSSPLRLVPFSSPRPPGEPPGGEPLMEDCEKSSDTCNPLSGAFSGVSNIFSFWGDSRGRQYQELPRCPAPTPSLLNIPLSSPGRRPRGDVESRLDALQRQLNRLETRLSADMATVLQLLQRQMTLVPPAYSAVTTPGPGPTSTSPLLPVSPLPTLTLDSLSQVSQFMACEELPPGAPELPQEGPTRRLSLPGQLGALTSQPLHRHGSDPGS
row,SMILES,"hERG current change (%, negative = inhibition) at 10uM [%]"
1,Cc1nc2cc(F)ccc2n1C1CCN(C(=O)c2ccc(F)cc2F)CC1,-56.4
2,CCOC(=O)c1c(NC(=O)CSc2ncccn2)sc2c1CC(C)(C)NC2(C)C,-55.9
3,Cc1ccc2sc(N(CCCN(C)C)C(=O)c3ccc(S(=O)(=O)N(C)Cc4ccccc4)cc3)nc2c1C.Cl,-20
4,CCC12OC(=N)C(C#N)(C1C)C(C#N)(C#N)C(c1ccccc1)O2 (stereo not drawn),2.68
5,CCCCC(=O)NC1(C(F)(F)F)NC(=O)N(C)C1=O (stereo not drawn),11.3
6,CCC(C)(C)n1nnnc1C(c1ccc(OC)cc1)N1CCN(C(=O)c2ccco2)CC1 (stereo not drawn),-41.6
7,Cc1csc2c(NC3CCN(Cc4ccccc4)CC3)ncnc12,-31.8
8,O=C(O)CCCNC(=O)/C=C/c1ccco1,12.5
9,COc1ccccc1N1CCN(C2CCN(C(=O)c3cccs3)CC2)CC1,-38.2
10,Cc1nc2ccc(S(=O)(=O)N(C)CC(=O)N3CCc4ccccc43)cc2s1,-42.5
11,CN(CCn1ccnc1)Cc1cn(Cc2ccccc2)nc1-c1ccc2c(c1)OCO2,-23.2
12,CCC(C)Sc1nnc(NC(=O)C2CCN(C(=O)c3ccco3)CC2)s1 (stereo not drawn),-57.2
13,CN(C)CCNC(=O)c1c(NC(=O)c2ccccc2)sc2c1CCCC2,-25.9
14,O=C(Nc1ccc(CN2CCCCC2)cc1)Nc1ccccc1Cl,-59
15,COC(C[C@H]1O[C@H]1C(=O)[C@H](C)OCc1ccccc1)OC,14.5
16,Cl.Clc1ccc(-c2ccc(CNCC3CCCO3)o2)cc1 (stereo not drawn),-62.4
17,Cc1ccc(OS(=O)Nc2cccc3nccnc23)cc1 (stereo not drawn),-18.6
18,Cl.OC(CN1C2=NCCN2c2ccccc21)c1ccccc1 (stereo not drawn),-42.7
19,COc1ccc(-c2cc(C3CCNCC3)[nH]n2)cc1,18.7
20,Cc1ccc(C(=O)NCC(=O)OCC(=O)c2c(N)n(C)c(=O)n(C)c2=O)s1,9.14
21,O=C(CSc1nc2c(cnn2-c2ccc(F)cc2)c(=O)[nH]1)N1CCCc2ccccc21,10.1
22,O=C(Nc1ccccc1N1CCN(C(=O)c2ccc(Cl)cc2)CC1)c1cccnc1,-73.2
23,CSc1nnnn1CCn1nnnc1SC,10.1

row,SMILES,"hERG current change (%, negative = inhibition) at 10uM [%]"
1,CCOc1ccc(S(=O)(=O)N2CCC(C(=O)NCc3ccccn3)CC2)cc1,-25.9
2,CCC(=O)N1CCc2cc(S(=O)(=O)CCC(=O)NCCc3ccc(OC)c(OC)c3)ccc21,-0.229
3,COc1cc(/C=C/c2ccc3c(Br)cc(Br)c(O)c3n2)ccc1O,17.2
4,Cc1ccc(C(=O)Nc2nc3ccc(S(C)(=O)=O)cc3s2)o1,-0.566
5,O=C1N=C(N2CCOCC2)S/C1=C\c1ccc(OS(=O)(=O)c2ccccc2)cc1,-49.8
6,CCn1c(COc2ccccc2C)nnc1SCC(=O)OC,-9.68
7,Nn1cnc2cc3ccccc3cc2c1=O,8.16
8,COc1ccc(Cl)cc1NC(=S)N1CCC(c2ccc(C)cc2)C1 (stereo not drawn),-1.95
9,O=C(CCN1C(=O)COc2ccccc21)N1CCCCC1,-6.49
10,CCCCCOc1ccc(/C(C)=N/NC2=NCCN2)cc1,-39.8
11,CCN(c1cccc(C)c1)S(=O)(=O)c1ccc(-c2cc(C)no2)s1,5.94
12,COc1ccccc1N1CCN(C(=O)c2cn(Cc3ccccc3)nc2-c2cccnc2)CC1,-8.12
13,Cc1cc(C)n(-c2nc(NCCCN(C)C)c3c4c(sc3n2)CCCC4)n1,-65.2
14,CCCCCCNC(=O)C(C(=O)OCC)C1CCCCC1 (stereo not drawn),-4.59
15,COc1ccc(CCN2C(=O)C3C4CC(C5C(C(=O)NN)=NOC45)C3C2=O)cc1OC (stereo not drawn),7.3
16,Cc1ccc2nc(N3C(=O)C(O)=C(C(=O)c4ccc(C)o4)C3c3ccco3)sc2c1 (stereo not drawn),12.8
17,O=C1NCC(COc2ccc([N+](=O)[O-])cc2)O1 (stereo not drawn),-78.4
18,CC(C)CC(c1nnnn1CCc1ccccc1)N1CCN(C(=O)c2ccco2)CC1 (stereo not drawn),-46.6
19,COc1cccc(-c2noc(CCC(=O)NC3CCCC3)n2)c1,7.42
20,COc1cccc(NC(=O)CCC2CCN(C(=O)c3cccc(NC(C)=O)c3)CC2)c1,-28.4
21,Cc1cc(NC(=O)c2cccc(S(=O)(=O)N3CCOCC3)c2)c2ccccc2n1,-16.2
22,COc1ccc(OC)c(Nc2c3c(nc4ccccc24)CCC3)c1,-67.8
23,OCCCNc1nc(-c2ccc(Cl)cc2)nnc1-c1ccc(Br)cc1,-61.5

row,SMILES,"hERG current change (%, negative = inhibition) at 10uM [%]"
1,O=C(Nc1cccc(-c2cccc(F)c2)c1)C1CCN(Cc2ccco2)CC1,-67.5
2,Cc1ccc(C)n1NC(=O)c1cccs1,9.98
3,COC(=O)c1c(NC(=O)c2ccc([N+](=O)[O-])o2)sc2c1CCN(C(C)C)C2.Cl,-25.1
4,CCOC(=O)CNC(=O)c1sc(NC(=O)c2cccc(F)c2)nc1C,-0.522
5,O=C(Nc1ccc(-c2csc(Nc3cccc(C(F)(F)F)c3)n2)cc1)c1cccc(C(F)(F)F)c1,9.98
6,Cn1c(=O)c(C(=O)CN2CCOCC2)c(N)n(Cc2ccccc2)c1=O,-13.2
7,CCC(C)(NC(=O)Cc1c[nH]c2ccccc12)C(=O)NC1CCCCC1 (stereo not drawn),2.32
8,CCOC(=O)C1CCCN(Cc2ccc3c(c2)OCO3)C1 (stereo not drawn),-9.12
9,Cc1sc2ncnc(N3CCC(C(=O)Nc4ccc(C#N)c(Cl)c4)CC3)c2c1C,-7.2
10,Cc1ccccc1CC(=O)NCC1CCCCC1,1.34
11,c1ccc(CSc2nnc3ccc(-c4cccs4)nn23)nc1,3.64
12,CCC(C)Sc1cc(-c2nc3ccc(C)cn3c2NCc2ccccc2)ccc1OC.O=C(O)C(F)(F)F (stereo not drawn),-1.12
13,FC(F)(F)c1ccc(N2CCN(c3ncnc4c3nnn4Cc3ccccc3)CC2)nc1,-2.11
14,N#CCc1c(C#N)c(N)nc(N2CCN(S(=O)(=O)c3ccccc3F)CC2)c1C#N,-9.75
15,Cc1ccc(N/N=C(\C#N)C(=N)N2CCCCC2)cc1,-47.7
16,CCN1CCN(C(=O)c2ccc(COc3ccc(Cl)cc3)o2)CC1,-52.5
17,CCCc1ccc(OCc2ccc(C(=O)N3CCN(c4ccccn4)CC3)o2)c(OC)c1,-56.5
18,CSCCCN1CCCC(CO)(Cc2ccccc2F)C1 (stereo not drawn),-38.3
19,COc1ccccc1-c1cc(C(=O)NC(C)c2ccccc2)no1 (stereo not drawn),9.56
20,CC(C)(C)NC(=O)[C@@H]1C[C@@H]2CCCC[C@@H]2CN1C[C@@H](O)[C@H](Cc1ccccc1)NC(=O)[C@H](CC(N)=O)NC(=O)c1ccc2ccccc2n1.CS(=O)(=O)O,-72.1
21,CCNC(=O)N1CCCC(C(=O)c2ccc(OC)c(OC)c2)C1 (stereo not drawn),20.8
22,c1ccc(CN2CCN(c3nc4ccccc4c4ccccc34)CC2)cc1,-3.19
23,Cc1ccc(C(=O)C2(C)C3c4cc(Br)ccc4OC(=O)C32C(=O)c2ccco2)cc1 (stereo not drawn),15.8

row,SMILES,"hERG current change (%, negative = inhibition) at 10uM [%]"
1,COc1ccc(NC(=O)N(CCc2ccccc2)Cc2cc3c(C)cc(C)cc3[nH]c2=O)cc1,14
2,Cc1csc(NC(=O)CSc2nnc(-c3ccoc3C)n2Cc2ccco2)n1,-82
3,COc1ccccc1N1CCN(Cc2nc(N)nc(Nc3ccccc3)n2)CC1,-69.6
4,Nc1nonc1C(=Nc1ccc(Br)cc1)NO,8.76
5,CC1CCC(NC(=O)c2nn(C)c3c2CSc2ccccc2-3)CC1 (stereo not drawn),3.11
6,Cn1cccc1Cc1nnc(SCC(=O)Nc2cccc(F)c2)n1CCc1ccccc1,-20.3
7,CC(C)Sc1nc2ccccc2n2cnnc12,-6.25
8,Cc1cccc(N2CCN(C(=O)c3nn(C)c4c3CS(=O)(=O)c3ccccc3-4)CC2)c1C,-33.4
9,Cc1ccc(/C=N/NC(=O)CSc2nnc(-c3ccc(Cl)cc3)n2-c2ccccc2)o1,-39.5
10,O=C(CCCOC(=O)c1ccc(O)cc1O)c1ccc(F)cc1,-11.6
11,C[C@@H](CO)NC(=O)c1ccc2c3n(nc2c1)-c1ccc(Cl)cc1CO3,-1.96
12,Clc1ccc(-c2cc(C3CCNCC3)[nH]n2)cc1,-3.21
13,COc1ccc(CNC(=O)CSc2nnc(C)c(=O)[nH]2)cc1,18.2
14,COc1cccc(-c2csc(NNC(=O)c3cccs3)n2)c1,-2.17
15,C/C=C/C=C/C(=O)N1CC2(CC(c3cccc(NC(=O)/C=C/C)c3)=NO2)C[C@@H]1C(N)=O (stereo partly drawn),2.75
16,O=C(O)c1ccc(/C=N/N2CCN(c3ccccc3)CC2)cc1,7.59
17,CS(=O)(=O)Nc1ccc(C(=O)CC(=O)Nc2ccc([N+](=O)[O-])cc2)cc1,-60.7
18,CCOC(=O)c1cnc(SCC(=O)N2CCN(C(=O)c3ccco3)CC2)nc1N,-29.3
19,CCOc1ccc(OCC)c(NC(=O)C2CCN(c3ncccn3)CC2)c1,-30
20,CCN1C(=O)CC(N2CCN(c3cccc(OC)c3)CC2)C1=O (stereo not drawn),14.1
21,COc1ccc(CCN(C)CCCC(C#N)(c2cc(OC)c(OC)c(OC)c2)C(C)C)cc1OC.Cl (stereo not drawn),-64.1
